Shown are actives, neighbours in structure and some others; about 4% of the full set was active somewhere.
VHR inh abs – blocks human VHR1 dual specificity phosphatase | inhibition, % at 13.3 µM | P51452 | AID 1654 | 290,000 tested, 0.52% active | recombinant VHR phosphatase, pNPP absorbance; in the data active = inhibition above about 50%
MazEF act – increases E. coli MazEF RNase cleavage of RNA; FAM/BHQ RNA-DNA oligo cleavage fluorescence, 5 h; activation, % at 20 µM; 350,000 tested, 0.32% active; AID 504720; in the data active = activation above about 50%
BoNT-F LC inh – blocks Botulinum neurotoxin F light chain protease; Multiplex microsphere protease cleavage assay, flow cytometry; inhibition, % at 10 µM; 360,000 tested, 0.22% active; in the data active = inhibition above about 35%, passing the limit was not always enough; inconclusive = no clear call, values can overlap the other calls
Anthrax LF inh2 – blocks Bacillus anthracis lethal factor protease | multiplex microsphere protease cleavage assay, LF | inhibition, % at 10 µM | 360,000 tested, 0.12% active | AID 588501
Bead autofluor – compound fluorescence in toxin protease inhibitor counterscreen | fluorescence intensity (test concentration not listed) | 360,000 tested, 3.1% active | AID 624483 | compound autofluorescence counterscreen, microsphere flow cytometry; active compounds read high; in the data active = fluorescence intensity above about 16000; inconclusive = no clear call, values can overlap the other calls
BoNT-A LC inh2 – BoNT A light chain protease inhibition | 360,000 tested, 0.17% active | AID 588499 | multiplex microsphere protease substrate cleavage, flow cytometry | inhibition, % at 10 µM
Numbers stand for hits; 0 = inactive; ? = inconclusive; - = no result given. Cut-off read from the data, not from the text of the source, unless noted: active = inhibition above about 30%; inconclusive = no clear call, values can overlap the other calls; inactive = below that.

SMILES	VHR inh abs	MazEF act	BoNT-F LC inh	Anthrax LF inh2	Bead autofluor	BoNT-A LC inh2
C=CCN1/C(=C2/SC(=S)N(C)C2=O)Sc2ccccc21	0	-	-	-	-	-
CC(Sc1ncnc2sccc12)C(=O)Nc1ccc(C(N)=O)cc1 (stereo not given)	0	54	0	0	0	0
Cc1cc(C)n2nc(CCc3nc4nc(C)cc(C)n4n3)nc2n1	0	-	-	-	-	-
Cc1c(O[C@@H]2O[C@H](CO)[C@@H](O)[C@H](O)[C@H]2O)ccc2c1oc(=O)c1ccccc12	0	0	35.1	0	0	0
COc1ccc(C2(CNC(=O)/C=C/c3ccco3)CCCC2)cc1OC	0	0	0	0	19955	0
CC(=O)/C(=N\Nc1ccccc1)Oc1ccc([N+](=O)[O-])cc1	0	0	0	0	0	0
Cc1cccc(C(=O)Nc2c(C(=O)N3CCN(C)CC3)cnn2-c2ccccc2)c1	0	0	0	0	0	0
COc1ccc(OCc2cc(C(=O)NC(C)c3cnn(C)c3)no2)c(Cl)c1 (stereo not given)	0	0	0	0	0	0
COc1ccccc1N1CCN(C(=O)c2ccc(CS(=O)(=O)c3ccccc3OC)o2)CC1	0	0	0	0	16680	0
CCN(Cc1ccccc1)S(=O)(=O)c1cc2[nH]c(=O)c(=O)[nH]c2cc1C	0	0	0	0	0	0
Cn1cc(SCC(=O)N2CCN(c3ccccc3)CC2)c2ccccc21	0	0	0	0	0	0
O=C(NCc1ccc(F)cc1)C1CCCN1C(=O)Nc1ccccc1 (stereo not given)	59	0	0	0	0	0
Cc1ccc(C2(CC(=O)N3CCCC3)CCOC(C(C)C)C2)cc1 (stereo not given)	0	0	0	0	0	0
Cc1ccc(NC(=O)NC2C(NC(=O)Nc3ccc(C)cc3)N(C)C(=O)N2C)cc1 (stereo not given)	0	0	0	0	18428	?
Cc1ccc(N=Nc2[nH]c3ccccc3c2O)cc1	0	564.5	0	0	0	0
O=c1onc(-c2ccccc2)n1Cc1ccc([N+](=O)[O-])cc1	-	0	0	0	0	0
Cc1cccc(C)c1OCC(O)CNC(C)(C)C (stereo not given)	0	0	0	0	16186	0
Cn1nc(C(C)(C)C)cc1C(=O)NCc1ccc(N2CCCC2=O)cc1	0	0	0	0	23561	?
O=C(Cn1nc(C(F)(F)F)c2c1CCCC2)NC1CCCC1	0	0	0	0	23402	0
C=CCNC(=O)CSCc1ccc(Br)cc1	0	0	0	0	0	0
Cc1cc(S(=O)(=O)NC2CC(C)(C)NC(C)(C)C2)c(Cl)cc1Cl	60	0	0	0	0	0
Cc1cccc(NC(=O)NCc2ccc3c(c2)OCO3)c1	0	-	0	0	?	0
N#CCSc1nc2c(sc(=S)n2Cc2ccco2)c(=O)n1-c1ccc(F)cc1	0	0	0	0	21835	0
CC1(C(=O)NC2CCCCCC2)CCC(=O)N1Cc1ccc2c(c1)OCO2 (stereo not given)	0	0	0	0	16292	0
COc1nc(OCC#N)nc(N2CCCCC2)n1	0	0	0	0	0	0
SMILES	VHR inh abs	MazEF act	BoNT-F LC inh	Anthrax LF inh2	Bead autofluor	BoNT-A LC inh2
CCc1ccc(CCOc2ccc(CC3SC(=O)NC3=O)cc2)nc1 (stereo not given)	-	0	0	0	0	0
O=C(NN1CC(=O)N(c2cc(Cl)cc(Cl)c2)CC1=O)c1cccs1	0	0	-	-	-	-
CCC1(C)Cc2c(sc3nnn(Cc4ccccc4Cl)c(=O)c23)CO1 (stereo not given)	0	0	0	0	20244	0
COc1ccc(NC(=O)Cn2nc(C(F)(F)F)c3c2CCCC3)c(OC)c1	0	0	0	0	21156	?
Cc1cccc(C)c1OCCCCc1c(C)n[nH]c1C	0	0	0	0	22821	0
CCOC(=O)C1=C(C)NC(=O)C(C(N)=O)C12CCCCC2 (stereo not given)	0	0	0	0	0	0
C/C(=N\N=C1\NC(=O)C(CC(=O)Nc2ccc(Cl)cc2)S1)c1ccco1 (stereo not given)	0	0	0	0	0	0
CCCn1c(C)cc(C(=O)COc2ccc(C)nc2[N+](=O)[O-])c1C	54	0	0	0	0	0
COCCn1c(C)cc(C(=O)COc2ccc(C)nc2[N+](=O)[O-])c1C	0	0	0	0	0	0
CC(C)c1ccc(C2OCC(C)([N+](=O)[O-])CO2)cc1 (stereo not given)	-	0	0	0	0	0
COCCCNc1nc2ccccc2nc1NS(=O)(=O)c1ccccc1	0	0	0	0	0	0
COc1ccc(Br)cc1/C=N/n1c(C)nc2ccccc2c1=O	58	0	0	0	0	0
COc1cc(C(=O)Nc2nc3ccccc3[nH]2)ccc1OC(F)F	0	0	0	0	0	0
COc1cccc(NC(=O)N(CCCN2CCOCC2)C(C)c2cc3cccc(OC)c3o2)c1 (stereo not given)	0	0	0	0	0	0
C(=N\Nc1nc(-c2ccccc2)cs1)/c1cccnc1	0	0	0	0	23863	0
Nc1nc(CN2CCN(Cc3ccccc3)CC2)nc(Nc2ccccc2)n1	0	0	0	0	19782	0
Nc1c(C(=O)NCc2ccc3c(c2)OCO3)nnn1CC(=O)Nc1ccc(Br)cc1	0	90.4	0	0	0	0
Cc1ccccc1OCc1nc2ccccc2[nH]1	0	0	0	0	0	0
CCOC(=O)c1cc(C#N)c(NCc2ccccc2)nc1C	0	0	0	0	0	0
CN(CCO)c1cc(Sc2nc3ccccc3s2)c2nonc2c1[N+](=O)[O-]	0	0	0	0	21417	0
COc1ccc(C(C(=O)OCCN(C)C)c2ccccc2)cc1 (stereo not given)	0	0	0	0	0	0
C/C=C(\C)CN1CCN(c2ccccc2)CC1	0	0	0	0	0	0
CC(C)NS(=O)(=O)c1cccc2nsnc12	0	0	0	0	0	0
CC(=O)c1c2c3c(cccc3n(C)c1=O)C(=O)c1ccccc1-2	53.9	0	-	-	-	-
COc1ccc(C(=O)NC(=S)NNC(=O)c2ccc(NC(C)=O)cc2)cc1Br	0	0	0	0	0	0
SMILES	VHR inh abs	MazEF act	BoNT-F LC inh	Anthrax LF inh2	Bead autofluor	BoNT-A LC inh2
O=C(Nc1ccc2c(c1)OCO2)Nc1cnccn1	0	0	0	0	21245	0
Cc1nc(SCC(=O)Nc2c(C)n(C)n(-c3ccccc3)c2=O)nc(C)c1C	0	0	0	0	0	0
Cc1noc(C)c1S(=O)(=O)NC(=O)C1(C)CCN1C(=O)C1(c2ccc(Cl)cc2)CCC1 (stereo not given)	-	-	0	0	0	0
COc1ccc(N(C(=O)c2snc(C(N)=O)c2N)C(C(=O)NC2CCCC2)c2ccco2)c(OC)c1 (stereo not given)	0	0	0	0	0	0
O=C(N/N=C/c1cccc(OC(=O)c2ccc3c(c2)OCO3)c1)c1cncc(Br)c1	0	0	0	0	0	0
O=S(=O)(NCCCCCNS(=O)(=O)c1ccc(F)cc1)c1ccc(F)cc1	0	0	0	0	0	0
COC(=O)c1ccc(Oc2nc(Nc3ccccc3)nc(N(C)C)n2)cc1	0	0	0	0	20995	0
